The supplement of paper PMC6555819

Experiments:
Assay in all cases: PBM binding z-score (relative to random genomic background probes); higher = stronger binding; sequences stand for … in GC…GCGATTGACAGCGTAGAATGAAGG
[1] = system: FXR:RXRa (NR concentration 270 nM, RXRa partner concentration 90 nM)
How it was run: (§1)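 Each nuclear receptor dimer, without ligand, was incubated for 1 h on custom Agilent 4×180K protein-binding microarrays. Binding was detected with antibodies against each partner (one per run), and scanned fluorescence was regression-normalized. The binding z-scores are referenced to random human genomic background probes.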

[2] = system: LXRa:RXRa (NR concentration 270 nM, RXRa partner concentration 90 nM)
How it was run: as §1

[3] = system: LXRa homodimer (NR concentration 270 nM)
How it was run: as §1

[4] = system: LXRb:RXRa (NR concentration 270 nM, RXRa partner concentration 90 nM)
How it was run: as §1

[5] = system: LXRb homodimer (NR concentration 270 nM)
How it was run: as §1

[6] = system: PPARa:RXRa (NR concentration 270 nM, RXRa partner concentration 90 nM)
How it was run: as §1

[7] = system: PPARg:RXRa (NR concentration 180 nM, RXRa partner concentration 90 nM)
How it was run: as §1

[8] = system: PPARg:RXRa 270nM:90nM, anti-RXR (NR concentration 270 nM, RXRa partner concentration 90 nM)
How it was run: as §1

[9] = system: PPARg:RXRa 30nM:10nM, anti-RXR (NR concentration 30 nM, RXRa partner concentration 10 nM)
How it was run: as §1

[10] = system: PPARg:RXRa 90nM:30nM, anti-RXR (NR concentration 90 nM, RXRa partner concentration 30 nM)
How it was run: as §1

[11] = system: PPARg:RXRa DBDmut IVT, anti-RXR (DBD mutation: RXRa K156A/R161A, NR concentration 270 nM, RXRa partner concentration 90 nM)
How it was run: as §1

[12] = system: PPARg:RXRa IVT, anti-PPARg (NR concentration 270 nM, RXRa partner concentration 90 nM)
How it was run: as §1

[13] = system: PPARg DBDmut:RXRa IVT, anti-PPARg (DBD mutation: PPARg1 K132A/R137A, NR concentration 270 nM, RXRa partner concentration 90 nM)
How it was run: as §1

[14] = system: PPARg DBDmut IVT, anti-PPARg (DBD mutation: PPARg1 K132A/R137A, NR concentration 270 nM)
How it was run: as §1

[15] = system: PPARg homodimer (NR concentration 180 nM)
How it was run: as §1

[16] = system: PXR:RXRa (NR concentration 270 nM, RXRa partner concentration 90 nM)
How it was run: as §1

[17] = system: PXR homodimer (NR concentration 270 nM)
How it was run: as §1

[18] = system: RARa:RXR (NR concentration 270 nM, RXRa partner concentration 90 nM)
How it was run: as §1

[19] = system: RARa homodimer (NR concentration 270 nM)
How it was run: as §1

[20] = system: RARb:RXRa (NR concentration 270 nM, RXRa partner concentration 90 nM)
How it was run: as §1

In the case of GCTGCTAGGTCAGGTTGGTGAGCTAACGGGTACG, the PBM binding z-score [1] is reported as 1.04, the PBM binding z-score [2] is reported as 0.598 and the PBM binding z-score [3] is reported as -0.365. It also gave a PBM binding z-score [4] of 0.053, a PBM binding z-score [5] of -0.485 and a PBM binding z-score [6] of 1.22. The PBM binding z-score [7] was 0.336, the PBM binding z-score [8] was 0.876 and the PBM binding z-score [9] was -0.603. For the same sequence, the PBM binding z-score [10] was 0.225, the PBM binding z-score [11] was 2.52 and the PBM binding z-score [12] was 1.93. The PBM binding z-score [13] was -0.822, the PBM binding z-score [14] was -0.37 and the PBM binding z-score [15] was 0.201. For the same sequence, the PBM binding z-score [16] was 0.142, the PBM binding z-score [17] was -0.5 and the PBM binding z-score [18] was 0.873. The PBM binding z-score [19] was -0.817 and the PBM binding z-score [20] was 3.24.
Work on TGTCAAAGTTCAAAGGTAATGTAAGTATCCACAC yielded a PBM binding z-score [1] of 7.19, a PBM binding z-score [2] of 6.2 and a PBM binding z-score [3] of 4.51. It also gave a PBM binding z-score [4] of 4.31, a PBM binding z-score [5] of 1.91 and a PBM binding z-score [6] of 5.66. It also gave a PBM binding z-score [7] of 8.55, a PBM binding z-score [8] of 7.39 and a PBM binding z-score [9] of 5.63. It also gave a PBM binding z-score [10] of 7.6, a PBM binding z-score [11] of 0.141 and a PBM binding z-score [12] of 4.47. For the same sequence, the PBM binding z-score [13] was 1.92, the PBM binding z-score [14] was 1.26 and the PBM binding z-score [15] was 3.02. It also gave a PBM binding z-score [16] of 5.65, a PBM binding z-score [17] of 3.61 and a PBM binding z-score [18] of 5.92. For the same sequence, the PBM binding z-score [19] was 1.41 and the PBM binding z-score [20] was 4.94.
With TCGCCTAGGTCATTGGGCCAGTATAGTACGCATC the PBM binding z-score [1] was 4.27, the PBM binding z-score [2] was 2.83 and the PBM binding z-score [3] was 0.548. For the same sequence, the PBM binding z-score [4] was 2.4, the PBM binding z-score [5] was -0.239 and the PBM binding z-score [6] was 3.61. The PBM binding z-score [7] was 3.1, the PBM binding z-score [8] was 3.57 and the PBM binding z-score [9] was 2.21. It also gave a PBM binding z-score [10] of 2.73, a PBM binding z-score [11] of 3.09 and a PBM binding z-score [12] of 3.38. For the same sequence, the PBM binding z-score [13] was -0.283, the PBM binding z-score [14] was -0.432 and the PBM binding z-score [15] was 1.52. The PBM binding z-score [16] was 1.74, the PBM binding z-score [17] was 0.00603 and the PBM binding z-score [18] was 2.24. The PBM binding z-score [19] was -0.44 and the PBM binding z-score [20] was 3.66.
In the case of ATACCAAGGTGATCGTCAGGTCGTTGATACTAAC, the PBM binding z-score [1] is reported as 1.07, the PBM binding z-score [2] is reported as 0.928 and the PBM binding z-score [3] is reported as 0.311. The PBM binding z-score [4] was 0.454, the PBM binding z-score [5] was -0.244 and the PBM binding z-score [6] was 0.892. The PBM binding z-score [7] was 0.38, the PBM binding z-score [8] was 0.265 and the PBM binding z-score [9] was 0.184. It also gave a PBM binding z-score [10] of 0.227, a PBM binding z-score [11] of 0.522 and a PBM binding z-score [12] of 1.08. The PBM binding z-score [13] was 0.616, the PBM binding z-score [14] was -0.131 and the PBM binding z-score [15] was 0.369. It also gave a PBM binding z-score [16] of 1.24, a PBM binding z-score [17] of 0.399 and a PBM binding z-score [18] of 1.23. The PBM binding z-score [19] was -0.256 and the PBM binding z-score [20] was 1.12.
Sequence TCATATAGGTAAATGCTAGGGGAAAGTCCGATCT has a PBM binding z-score [1] of 0.958, a PBM binding z-score [2] of 0.949 and a PBM binding z-score [3] of 0.455. For the same sequence, the PBM binding z-score [4] was 0.865, the PBM binding z-score [5] was 0.134 and the PBM binding z-score [6] was 1.21. The PBM binding z-score [7] was 0.788, the PBM binding z-score [8] was 2.13 and the PBM binding z-score [9] was 3.88. The PBM binding z-score [10] was 3.25, the PBM binding z-score [11] was 4.25 and the PBM binding z-score [12] was 2.11. It also gave a PBM binding z-score [13] of 1.09, a PBM binding z-score [14] of 1.29 and a PBM binding z-score [15] of 0.609. It also gave a PBM binding z-score [16] of 0.434, a PBM binding z-score [17] of 0.33 and a PBM binding z-score [18] of 0.628. It also gave a PBM binding z-score [19] of 1.4 and a PBM binding z-score [20] of 0.327.
Sequence TGCATGAGGTTAAAGATCAGGGAACGTGGCGTCG has a PBM binding z-score [1] of 3.2, a PBM binding z-score [2] of 2.84 and a PBM binding z-score [3] of 0.267. It also gave a PBM binding z-score [4] of 1.84, a PBM binding z-score [5] of 0.579 and a PBM binding z-score [6] of 3.89. For the same sequence, the PBM binding z-score [7] was 4.03, the PBM binding z-score [8] was 4.6 and the PBM binding z-score [9] was 2.43. The PBM binding z-score [10] was 4.38, the PBM binding z-score [11] was 0.0827 and the PBM binding z-score [12] was 1.55. The PBM binding z-score [13] was 0.0491, the PBM binding z-score [14] was 0.396 and the PBM binding z-score [15] was 1.07. It also gave a PBM binding z-score [16] of 2.23, a PBM binding z-score [17] of 0.0644 and a PBM binding z-score [18] of 2.93. For the same sequence, the PBM binding z-score [19] was 0.611 and the PBM binding z-score [20] was 2.23.
In the case of CTTCCAAGGTCATAGGAGGTCAGTGAAGACAGAT, the PBM binding z-score [1] is reported as 7.67, the PBM binding z-score [2] is reported as 7.56 and the PBM binding z-score [3] is reported as 6.46. The PBM binding z-score [4] was 6, the PBM binding z-score [5] was 1.51 and the PBM binding z-score [6] was 6.02. The PBM binding z-score [7] was 5.71, the PBM binding z-score [8] was 6.17 and the PBM binding z-score [9] was 2.87. The PBM binding z-score [10] was 4.89, the PBM binding z-score [11] was 3.59 and the PBM binding z-score [12] was 4.67. The PBM binding z-score [13] was 1.93, the PBM binding z-score [14] was 1.31 and the PBM binding z-score [15] was 4.55. It also gave a PBM binding z-score [16] of 6.93, a PBM binding z-score [17] of 4.92 and a PBM binding z-score [18] of 6.14. For the same sequence, the PBM binding z-score [19] was 3.57 and the PBM binding z-score [20] was 5.42.
With ACTAGCAGGCCAAGTTTGGGTCTCTCAAACAAAG the PBM binding z-score [1] was -0.742, the PBM binding z-score [2] was -0.825 and the PBM binding z-score [3] was -0.773. For the same sequence, the PBM binding z-score [4] was -0.616, the PBM binding z-score [5] was -0.908 and the PBM binding z-score [6] was -0.417. It also gave a PBM binding z-score [7] of -0.897, a PBM binding z-score [8] of -0.524 and a PBM binding z-score [9] of -1.1. It also gave a PBM binding z-score [10] of -0.853, a PBM binding z-score [11] of 0.491 and a PBM binding z-score [12] of 0.0697. The PBM binding z-score [13] was -1.53, the PBM binding z-score [14] was -0.788 and the PBM binding z-score [15] was -1.17. The PBM binding z-score [16] was -0.733, the PBM binding z-score [17] was -0.734 and the PBM binding z-score [18] was -0.606. It also gave a PBM binding z-score [19] of -1.44 and a PBM binding z-score [20] of 0.382.
CAAACTAGGTCACGGTCAAAGTCGGTTTGTGCCA was tested, and the PBM binding z-score [1] was 5.44, the PBM binding z-score [2] was 4.31 and the PBM binding z-score [3] was 1.73. It also gave a PBM binding z-score [4] of 3.13, a PBM binding z-score [5] of 0.506 and a PBM binding z-score [6] of 5.57. The PBM binding z-score [7] was 9.6, the PBM binding z-score [8] was 7.81 and the PBM binding z-score [9] was 5.91. It also gave a PBM binding z-score [10] of 7.67, a PBM binding z-score [11] of 8.53 and a PBM binding z-score [12] of 9.26. It also gave a PBM binding z-score [13] of 4.37, a PBM binding z-score [14] of 3.83 and a PBM binding z-score [15] of 2.22. The PBM binding z-score [16] was 2.72, the PBM binding z-score [17] was -0.218 and the PBM binding z-score [18] was 3.68. For the same sequence, the PBM binding z-score [19] was 0.991 and the PBM binding z-score [20] was 4.81.
